HT1080NT lethal – qHTS for induction of synthetic lethality in tumor cells producing 2HG: qHTS for the HT-1080-NT fibrosarcoma cell line; HT-1080-NT fibrosarcoma viability, CellTiter-Glo ATP luminescence, 48 h; Potency, µM (top dose mostly 46.1 µM), for inactives: top-dose activity, negative = less viability, most hits filed as cytotoxic; actives 1.6% (n = 360,000);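 also: NT is the 2HG producing partner of a matched IDH1 knockdown line; potency is read from the fitted curve at half-maximal effect; 0% = DMSO-treated cells and -100% = media-only wells without cells; nearly all actives have a fitted effect of over 55% in size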
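HT-1080-NT fibrosarcoma cells (2HG-overproducing), 750 cells/well in RPMI with 5% FBS, dosed after 2 h and incubated 48 h at 37C. CellTiter-Glo luminescence normalized to DMSO and no-cell wells; concentration-response curves fitted and classed.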
DT40 TDP1 CPT – qHTS for Inhibitors of human tyrosyl-DNA phosphodiesterase 1 (TDP1): qHTS in cells in presence of CPT; chicken DT40 Tdp1-/-;hTDP1 cells + 20 nM CPT, ATP luminescence, 48 h; Potency, µM (top dose mostly 46.2 µM), for the others: at the highest dose activity change, negative = growth inhibition, actives largely listed as inhibitors; actives 12% (n = 420,000); AID 686979, 2013; also: potency is read from the fitted curve at half-maximal effect; nearly all actives have a fitted effect of over 55% in size
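Chicken DT40 Tdp1-/- cells stably complemented with human TDP1 were seeded at 400 cells/well in medium containing 20 nM camptothecin, exposed to pin-transferred compounds, and grown at 37 °C for at least 48 hr. Viability was read as ATP luminescence.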
TDP1 cell noCPT – qHTS for Inhibitors of human tyrosyl-DNA phosphodiesterase 1 (TDP1): qHTS in cells in absence of CPT; Potency, µM (top dose mostly 46.2 µM), for the others: at the top dose activity change, negative = growth inhibition, usual class: inhibitors; DT40 Tdp1-/- hTDP1 cells, no CPT, ATP luminescence, 48 h; AID 686978, 2013; actives 15% (n = 420,000); also: potency is read from the fitted curve at half-maximal effect; nearly all actives have a fitted effect of over 55% in size
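DT40 Tdp1-/-;hTDP1 cells, no CPT (DMSO vehicle only), 400 cells/well; compounds pin-transferred; ≥48 hr, 37 °C; CellTiter-Glo 30 min RT dark, luminescence read.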
IL1B secr inh – qHTS for Inhibitors of Inflammasome Signaling: IL-1-beta AlphaLISA Primary Screen; THP-1 LPS/ATP IL-1B secretion, AlphaLISA, 16 h; hits give low values; activity change, % at 57.5 µM; actives 4.7% (n = 360,000); in the data active = activity change below about -50%; inconclusive = mostly about -30% to -49%
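Secreted IL-1B measured by AlphaLISA bead assay after 16 h compound exposure of THP-1 cells; compounds (final up to 57.5 uM) added 1 h before LPS (250 ng/mL) and ATP (1.25 mM) stimulation; lower signal means less secretion.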
HT1080 IDH1KD tx – qHTS for induction of synthetic lethality in tumor cells producing 2HG: qHTS for the HT-1080-IDH1KD cell line; HT-1080 IDH1 knockdown viability, ATP luminescence, 48 h; Potency, µM (doses to about 46.1 µM), inactives show at the highest dose activity, negative = toxicity, hits mostly cytotoxic; actives 2% (n = 360,000);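 also: potency is read from the fitted curve at half-maximal effect; 0% = DMSO wells and -100% = cell-free medium wells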
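Knockdown cells (IDH1KD HT-1080) received compounds 2 h after plating at 750 cells/well and were kept 48 h at 37 °C in 5% FBS RPMI. A CellTiter-Glo luminescence read gave % activity for curve fitting.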
ELG1 DNA repair – qHTS screen for small molecules that inhibit ELG1-dependent DNA repair in human embryonic kidney (HEK293T) cells expressing luciferase-tagged ELG1 | HEK293T ELG1-luciferase reporter, luminescence, 16 h; DNA damage induced by 5-fluorouridine | Potency, µM (series often up to 46.1 µM), for the others: at the highest dose activity change, negative = inhibition, usual class: inhibitors | actives 2.3% (n = 330,000) | AID 504467, 2011; also: potency is read from the fitted curve at half-maximal effect; nearly all actives have a fitted effect of over 55% in size
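DMSO vehicle served as the neutral condition. Each well held 2,000 cells given 5-fluorouridine plus compound; after 16 hr at 37 °C/5% CO2, ONE-Glo was added and luciferase measured 30 min later.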
Numbers without * were called inactive; ? = inconclusive; · = not tested or not shown; [ ] = another dose, or the depositor's remark. Hits are enriched below; roughly 19% of the tested compounds scored in any of these assays. Unless noted, calls follow the shape of the dose curve; as a rule, active = well fitted curve in the direction sought with a large enough effect; inconclusive = small, poorly fitted or top-dose-only effect, or another doubt; inactive = no such curve, though single readings can be large; an effect the other way counts as inactive or inconclusive. Unless noted, % is scaled to controls: 0 for no effect and ±100 for the full control effect.

SMILES	HT1080NT lethal	DT40 TDP1 CPT	TDP1 cell noCPT	IL1B secr inh	HT1080 IDH1KD tx	ELG1 DNA repair
CC(C)C(=O)Nc1nc2c(ncn2[C@H]2CC(O)[C@@H](CO)O2)c(=O)[nH]1 (some centres undefined)	·	11µM*	13µM*	·	·	·
COc1ccc(/C=C/C(O)=C2/C(=O)N(C)C3(C)CC2c2ccccc2O3)cc1 (centres undefined)	?	23µM*	21µM*	-91*	?	?
CCn1cc(C(=O)NC2CC(C)(C)Cc3c2cnn3-c2cccc(F)c2)cn1 (centres undefined)	2%	16µM*	21µM*	7	0%	-1%
O=C(NCC1CCCO1)c1cc2ccccc2nc1Cl (centres undefined)	8%	5%	14%	4	9%	?
O=C(Nc1nccs1)c1sc2ccccc2c1Cl	-29%	?	21µM*	31	?	?
Cc1ccc(OC(C)C(=O)N2CC(=O)Nc3ccccc32)c(C)c1 (centres undefined)	29%	-5%	-26%	10	22%	21%
O=C(CN1c2cccc3cccc(c23)S1(=O)=O)Nc1ccc(F)c(F)c1F	-23%	?	?	-14	-15%	23µM*
Cc1ccc(C)c(S(=O)(=O)N2CCN(Cc3ccc(O)c4ncccc34)CC2)c1	?	5.8µM*	5.8µM*	103	?	?
COc1ccc(OC)c(NC(=O)Nc2nnc(COCCO)s2)c1	25%	-24%	0%	0	17%	·
CN(C)CC/C=C1/c2ccc(F)cc2Sc2ccc(Cl)cc21	21µM*	?	16µM*	-85*	18µM*	·
O=[N+]([O-])c1cc(S(=O)(=O)Nc2ccccc2)ccc1Nc1ccccc1	7.3µM*	?	15µM*	-9	-28%	·
COc1cccc(CNC(=O)C2CCN(S(=O)(=O)c3ccc(-n4cnnn4)cc3)CC2)c1	5%	2%	-14%	-2	2%	1%
Cc1cccc(-c2nc(SCC(=O)NCc3ccco3)c3c(=O)n(C)c(=O)n(C)c3n2)c1	·	-24%	-21%	·	·	·
Cc1nnc(SCc2cc(=O)[nH]c(Nc3nc(C)c4cc(C)c(C)cc4n3)n2)s1	36%	?	-1%	-11	15%	-7%
CN(C(=O)CSc1nc2scc(-c3ccccc3)c2c(=O)[nH]1)c1ccccc1	-11%	?	?	-2	-2%	?
O=C(COC(=O)CNC(=O)C1CCCCC1)NCc1ccc(Cl)cc1	-3%	-4%	-3%	-5	5%	?
COc1cc2c(cc1OC)CN(C(=O)CSC1=NCCS1)CC2	-9%	?	21µM*	-3	-9%	·
CCc1ccc(C(c2c(C)nn(-c3ccccc3)c2N)c2c(C)nn(-c3ccccc3)c2N)cc1	-1%	?	?	-67*	-15%	?
COc1ccccc1NC(=O)c1ccc([N+](=O)[O-])o1	?	13µM*	16µM*	-83*	?	·
CCOC(=O)c1sc(NC(=O)c2ccccc2)cc1C	-16%	?	?	?	-19%	?
O=C(Nc1ccccc1O)c1ccc(NS(=O)(=O)c2cccc3cccnc23)cc1	-26%	4.1µM*	7.3µM*	32	?	?
CC1(C)CN(Cc2ccccc2)C(=O)[C@H]1CC(=O)Nc1ccc(Br)cc1	1%	?	13µM*	-16	10%	·
CCOc1ccccc1NC(=O)C(=O)N/N=C/c1ccc([N+](=O)[O-])cc1	19%	1%	3%	-20	22%	0%
CCn1c(=O)c2sccc2n2c(CCC(=O)N3CCN(c4ccccc4OC)CC3)nnc12	·	-20%	-24%	·	·	·
CCOc1ccc2c(=O)c(Oc3ccccc3)c(C)oc2c1	-1%	?	21µM*	1	-10%	-12%
SMILES	HT1080NT lethal	DT40 TDP1 CPT	TDP1 cell noCPT	IL1B secr inh	HT1080 IDH1KD tx	ELG1 DNA repair
C=CCSc1nc2ccsc2c(=O)n1-c1cccnc1	3%	-30%	-9%	15	0%	17%
O=C(NCc1ccccc1)C(c1ccccn1)N(C(=O)c1csnn1)c1ccccc1F (centres undefined)	8%	?	-18%	0	0%	4%
CC(C)(C)n1nnnc1C(c1cccc(C#N)c1)N1CCCCCC1 (centres undefined)	-3%	?	16µM*	-17	0%	-9%
CCc1ccc(S(=O)(=O)NCC2(N3CCOCC3)CCCCC2)cc1	0%	?	?	56	-1%	15%
COCc1ccc(CN2CCOc3ccc(C4=Cc5ccccc5C4)cc3C2)o1	·	1%[9.04 µM]	-23%	·	·	·
CCCN(CCC)CC(O)Cn1cc(/C=C/C(=O)c2cccs2)c2ccccc21 (centres undefined)	-7%	18µM*	?	-104*	-1%	3%
C=CCN1C(=O)C(O)(CC(=O)c2ccco2)c2cc(Br)ccc21 (centres undefined)	?	2.3µM*	5.2µM*	64	?	9%
COc1ccc(C(=O)N2CCC[C@@]3(CCN(c4ncccn4)C3)C2)cc1	·	7%	-8%	·	·	·
